Source: PubChem BioAssay AID1159580 (chemical genetic matrix, 2015)
The campaign covered roughly 5,500 compounds. About 2,000 (36%) were called active. About 18% were inconclusive and are not listed. Rule as the data show it: active = normalized growth mostly below about 0.91 (no sharp cut-off); inconclusive = no clear call, values can overlap the other calls; inactive = mostly above about 0.92. The list shows a part of the results.

Test: chemical genetic growth profiling, strain panel (AID 1159580);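 also: tested at 20 µM; growth read once vehicle control cultures reached saturation at 30 °C; 1 = growth at the plate median or of vehicle wells; lower values mean less growth of the strain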
Conditions: S. cerevisiae deletion strains, growth OD
[1] = locus YDR150W, strain NUM1, stronger effect = lower value
[2] = locus YGR078C, strain PAC10, stronger effect = lower value
[3] = locus YMR263W, strain SAP30, stronger effect = lower value
[4] = locus YPL055C, strain LGE1, stronger effect = lower value

Measured: normalized growth

CCN(CC)C(=O)N[C@@H]1C[C@@H]2c3cccc4[nH]cc(c34)C[C@H]2N(C)C1
inactive: locus YAL040C, strain CLN3, stronger effect = lower value 1 | locus YCL061C, strain MRC1 (second series), stronger effect = lower value 1.01 | [1] 1 | locus YDR363W, strain ESC2, stronger effect = lower value 1.01 | locus YER002W, strain NOP16, stronger effect = lower value 0.995 | [2] 1.01 | [3] 1 | locus YMR307W, strain GAS1, stronger effect = lower value 1.01 | locus YNL128W, strain TEP1, stronger effect = lower value 1.01 | locus YNL175C, strain NOP13, stronger effect = lower value 0.993 | locus YNL197C, strain WHI3, stronger effect = lower value 0.995 | locus YNL224C, strain SQS1, stronger effect = lower value 1.02 | locus YOR083W, strain WHI5 (second series), stronger effect = lower value 1.01 | [4] 1.01

COC(CNc1cccc(Cl)c1C#N)OC
inactive: locus YAL013W, strain DEP1, stronger effect = lower value 0.997 | locus YBR229C, strain ROT2, stronger effect = lower value 0.994 | locus YDL101C, strain DUN1, stronger effect = lower value 0.983 | locus YDL134C, strain PPH21, stronger effect = lower value 0.961 | [1] 1.01 | locus YEL061C, strain CIN8, stronger effect = lower value 0.971 | [2] 0.989 | locus YGR229C, strain SMI1, stronger effect = lower value 0.978 | locus YHR030C, strain SLT2, stronger effect = lower value 0.944 | locus YHR087W, strain rtc3, stronger effect = lower value 0.98 | locus YJL187C, strain SWE1, stronger effect = lower value 0.981 | locus YJR043C, strain POL32, stronger effect = lower value 0.989 | locus YJR075W, strain HOC1, stronger effect = lower value 0.958 | locus YLR039C, strain RIC1, stronger effect = lower value 0.983 | locus YLR058C, strain SHM2 (second series), stronger effect = lower value 0.989 | locus YLR085C, strain ARP6, stronger effect = lower value 0.931 | locus YLR262C, strain YPT6, stronger effect = lower value 0.979 | locus YML094W, strain GIM5, stronger effect = lower value 0.953 | locus YMR219W, strain ESC1, stronger effect = lower value 0.986 | [3] 1.01 | locus YNL153C, strain GIM3, stronger effect = lower value 0.946 | locus YNL298W, strain CLA4 (second series), stronger effect = lower value 0.979 | locus YNL322C, strain KRE1, stronger effect = lower value 0.98 | locus YNR030W, strain Alg12, stronger effect = lower value 0.976 | [4] 1.03 | locus YPL241C, strain CIN2, stronger effect = lower value 0.95 | locus YPR135W, strain CTF4, stronger effect = lower value 0.957
